# Measurements published in ChEMBL document CHEMBL1961873, “Compounds: GSK PKIS; Assays: Nanosyn kinase panel” (2012).
# Experiments:
# [1] = target: Ribosomal protein S6 kinase alpha-6 (Homo sapiens) (UniProt Q9UK32); settings: at 1 µM;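 further: each value is a mean inhibition of RSK4 from a GSK PKIS panel screen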
# [2] = target: T1, Serine/threonine-protein kinase Sgk1 (Homo sapiens) (UniProt O00141); settings: at 0.1 µM
# T1 sequence (whole entry): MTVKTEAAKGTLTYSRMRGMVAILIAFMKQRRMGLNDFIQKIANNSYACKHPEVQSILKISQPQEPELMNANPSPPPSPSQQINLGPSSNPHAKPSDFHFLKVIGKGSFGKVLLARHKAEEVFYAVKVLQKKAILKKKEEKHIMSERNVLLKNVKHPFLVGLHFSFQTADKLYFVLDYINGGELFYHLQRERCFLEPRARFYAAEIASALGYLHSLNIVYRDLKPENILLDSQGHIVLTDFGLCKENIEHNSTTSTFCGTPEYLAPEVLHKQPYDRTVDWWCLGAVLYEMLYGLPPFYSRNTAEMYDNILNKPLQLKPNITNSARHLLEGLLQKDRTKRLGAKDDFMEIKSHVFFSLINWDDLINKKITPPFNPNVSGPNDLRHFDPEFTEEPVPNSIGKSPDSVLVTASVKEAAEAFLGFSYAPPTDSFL
# [3] = target: T1, Serine/threonine-protein kinase Sgk1 (Homo sapiens); settings: at 1 µM
# [4] = target: T2, Serine/threonine-protein kinase Sgk2 (Homo sapiens) (UniProt Q9HBY8); settings: at 0.1 µM
# T2 sequence (whole entry): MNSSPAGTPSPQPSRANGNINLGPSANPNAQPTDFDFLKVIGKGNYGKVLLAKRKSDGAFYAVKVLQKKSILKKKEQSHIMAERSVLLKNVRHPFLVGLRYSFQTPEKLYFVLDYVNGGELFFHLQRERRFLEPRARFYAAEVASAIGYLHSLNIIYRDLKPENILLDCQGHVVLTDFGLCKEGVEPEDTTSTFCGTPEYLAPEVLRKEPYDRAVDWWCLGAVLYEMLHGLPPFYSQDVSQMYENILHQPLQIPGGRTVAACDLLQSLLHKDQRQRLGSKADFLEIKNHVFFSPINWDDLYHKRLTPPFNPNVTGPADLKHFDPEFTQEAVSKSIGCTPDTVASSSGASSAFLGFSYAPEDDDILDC
# [5] = target: T2, Serine/threonine-protein kinase Sgk2 (Homo sapiens); settings: at 1 µM
# [6] = target: T3, Serine/threonine-protein kinase Sgk3 (Homo sapiens) (UniProt Q96BR1); settings: at 0.1 µM
# T3 sequence (whole entry): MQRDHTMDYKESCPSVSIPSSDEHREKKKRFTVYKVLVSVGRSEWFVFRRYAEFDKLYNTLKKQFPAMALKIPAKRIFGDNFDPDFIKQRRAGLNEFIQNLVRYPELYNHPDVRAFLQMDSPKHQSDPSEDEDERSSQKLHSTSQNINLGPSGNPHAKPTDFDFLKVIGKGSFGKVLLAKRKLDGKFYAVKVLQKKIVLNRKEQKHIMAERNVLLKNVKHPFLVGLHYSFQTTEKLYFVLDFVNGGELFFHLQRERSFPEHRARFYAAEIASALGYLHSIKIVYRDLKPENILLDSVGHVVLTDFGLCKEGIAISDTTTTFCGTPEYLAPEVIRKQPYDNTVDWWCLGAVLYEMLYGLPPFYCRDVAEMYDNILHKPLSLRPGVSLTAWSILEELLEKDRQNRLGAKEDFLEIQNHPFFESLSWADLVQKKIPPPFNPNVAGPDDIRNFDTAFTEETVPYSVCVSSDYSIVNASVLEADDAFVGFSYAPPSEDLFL
# [7] = target: T3, Serine/threonine-protein kinase Sgk3 (Homo sapiens); settings: at 1 µM
# [8] = target: 5'-AMP-activated protein kinase catalytic subunit alpha-1 (Homo sapiens) (UniProt Q13131); settings: at 0.1 µM
# [9] = target: 5'-AMP-activated protein kinase catalytic subunit alpha-1 (Homo sapiens) (UniProt Q13131); settings: at 1 µM
# [10] = target: 5'-AMP-activated protein kinase catalytic subunit alpha-2 (Homo sapiens) (UniProt P54646); settings: at 0.1 µM
# [11] = target: 5'-AMP-activated protein kinase catalytic subunit alpha-2 (Homo sapiens) (UniProt P54646); settings: at 1 µM
# [12] = target: T4, NUAK family SNF1-like kinase 1 (Homo sapiens) (UniProt O60285); settings: at 0.1 µM
# T4 sequence (whole entry): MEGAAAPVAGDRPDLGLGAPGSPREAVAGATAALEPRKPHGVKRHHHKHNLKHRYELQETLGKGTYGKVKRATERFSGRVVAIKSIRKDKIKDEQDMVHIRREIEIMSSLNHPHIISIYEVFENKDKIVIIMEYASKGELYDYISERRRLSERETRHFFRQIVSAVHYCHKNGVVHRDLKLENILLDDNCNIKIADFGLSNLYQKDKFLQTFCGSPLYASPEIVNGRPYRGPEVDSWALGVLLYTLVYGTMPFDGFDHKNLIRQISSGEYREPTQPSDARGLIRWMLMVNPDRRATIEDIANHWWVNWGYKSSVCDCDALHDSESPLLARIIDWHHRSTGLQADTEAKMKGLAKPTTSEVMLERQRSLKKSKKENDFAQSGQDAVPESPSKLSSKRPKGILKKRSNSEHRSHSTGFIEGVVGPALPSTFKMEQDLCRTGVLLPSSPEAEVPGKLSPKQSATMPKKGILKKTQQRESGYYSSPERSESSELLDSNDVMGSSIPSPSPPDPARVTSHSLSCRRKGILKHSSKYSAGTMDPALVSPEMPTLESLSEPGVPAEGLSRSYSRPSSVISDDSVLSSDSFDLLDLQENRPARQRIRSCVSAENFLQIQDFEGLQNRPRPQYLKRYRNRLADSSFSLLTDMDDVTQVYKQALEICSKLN
# [13] = target: T4, NUAK family SNF1-like kinase 1 (Homo sapiens); settings: at 1 µM
# [14] = target: T5, Serine/threonine-protein kinase BRSK1 (Homo sapiens) (UniProt Q8TDC3); settings: at 0.1 µM
# T5 sequence (whole entry): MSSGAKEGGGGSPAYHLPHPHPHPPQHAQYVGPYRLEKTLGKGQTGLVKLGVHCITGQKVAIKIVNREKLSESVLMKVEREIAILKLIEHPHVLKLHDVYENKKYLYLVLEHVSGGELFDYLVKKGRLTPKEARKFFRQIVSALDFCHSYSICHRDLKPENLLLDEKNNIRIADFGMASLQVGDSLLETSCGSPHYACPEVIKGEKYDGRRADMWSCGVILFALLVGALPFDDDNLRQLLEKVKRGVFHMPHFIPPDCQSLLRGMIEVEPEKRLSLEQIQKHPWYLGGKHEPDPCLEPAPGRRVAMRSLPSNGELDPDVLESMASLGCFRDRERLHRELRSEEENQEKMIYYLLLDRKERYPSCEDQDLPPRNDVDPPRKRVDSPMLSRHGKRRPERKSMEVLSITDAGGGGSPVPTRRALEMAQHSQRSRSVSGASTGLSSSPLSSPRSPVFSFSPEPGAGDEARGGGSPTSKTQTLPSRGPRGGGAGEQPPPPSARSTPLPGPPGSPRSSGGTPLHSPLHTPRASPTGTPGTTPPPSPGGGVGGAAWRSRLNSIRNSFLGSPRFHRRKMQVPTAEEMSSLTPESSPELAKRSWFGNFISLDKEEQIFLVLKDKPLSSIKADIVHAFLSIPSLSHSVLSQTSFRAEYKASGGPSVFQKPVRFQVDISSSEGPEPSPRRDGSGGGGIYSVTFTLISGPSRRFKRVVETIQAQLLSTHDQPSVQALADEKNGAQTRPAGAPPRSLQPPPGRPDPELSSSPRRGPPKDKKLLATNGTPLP
# [15] = target: T5, Serine/threonine-protein kinase BRSK1 (Homo sapiens); settings: at 1 µM
# [16] = target: T6, Serine/threonine-protein kinase BRSK2 (Homo sapiens) (UniProt Q8IWQ3); settings: at 0.1 µM
# T6 sequence (whole entry): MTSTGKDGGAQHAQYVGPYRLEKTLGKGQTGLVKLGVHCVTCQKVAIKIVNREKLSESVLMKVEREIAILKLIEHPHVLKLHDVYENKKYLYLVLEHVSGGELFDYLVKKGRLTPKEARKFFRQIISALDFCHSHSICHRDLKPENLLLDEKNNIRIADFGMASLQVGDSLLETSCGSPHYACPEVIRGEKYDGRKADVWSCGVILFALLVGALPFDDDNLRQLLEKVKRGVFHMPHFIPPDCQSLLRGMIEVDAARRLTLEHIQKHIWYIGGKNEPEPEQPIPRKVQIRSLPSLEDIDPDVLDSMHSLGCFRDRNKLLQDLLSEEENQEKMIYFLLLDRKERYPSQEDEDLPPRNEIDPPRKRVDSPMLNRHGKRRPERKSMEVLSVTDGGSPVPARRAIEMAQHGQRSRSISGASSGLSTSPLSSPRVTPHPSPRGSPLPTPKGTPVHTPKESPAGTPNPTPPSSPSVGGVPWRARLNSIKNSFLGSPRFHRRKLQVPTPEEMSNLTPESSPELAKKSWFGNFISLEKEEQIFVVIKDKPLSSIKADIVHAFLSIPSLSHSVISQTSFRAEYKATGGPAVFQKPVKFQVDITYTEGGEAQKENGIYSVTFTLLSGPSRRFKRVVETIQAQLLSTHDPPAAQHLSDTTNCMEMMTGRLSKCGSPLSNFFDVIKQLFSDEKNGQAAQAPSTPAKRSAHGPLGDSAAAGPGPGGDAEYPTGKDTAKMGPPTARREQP
# [17] = target: T6, Serine/threonine-protein kinase BRSK2 (Homo sapiens); settings: at 1 µM
# [18] = target: Calcium/calmodulin-dependent protein kinase type 1D (Homo sapiens) (UniProt Q8IU85); settings: at 0.1 µM
# [19] = target: Calcium/calmodulin-dependent protein kinase type 1D (Homo sapiens) (UniProt Q8IU85); settings: at 1 µM
# [20] = target: Calcium/calmodulin-dependent protein kinase type II subunit alpha (Homo sapiens) (UniProt Q9UQM7); settings: at 0.1 µM;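 further: reported values are averages (mean inhibition of CAMK2A)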
# Calcium/calmodulin-dependent protein kinase type II subunit alpha (Homo sapiens), sequence (Q9UQM7 whole entry): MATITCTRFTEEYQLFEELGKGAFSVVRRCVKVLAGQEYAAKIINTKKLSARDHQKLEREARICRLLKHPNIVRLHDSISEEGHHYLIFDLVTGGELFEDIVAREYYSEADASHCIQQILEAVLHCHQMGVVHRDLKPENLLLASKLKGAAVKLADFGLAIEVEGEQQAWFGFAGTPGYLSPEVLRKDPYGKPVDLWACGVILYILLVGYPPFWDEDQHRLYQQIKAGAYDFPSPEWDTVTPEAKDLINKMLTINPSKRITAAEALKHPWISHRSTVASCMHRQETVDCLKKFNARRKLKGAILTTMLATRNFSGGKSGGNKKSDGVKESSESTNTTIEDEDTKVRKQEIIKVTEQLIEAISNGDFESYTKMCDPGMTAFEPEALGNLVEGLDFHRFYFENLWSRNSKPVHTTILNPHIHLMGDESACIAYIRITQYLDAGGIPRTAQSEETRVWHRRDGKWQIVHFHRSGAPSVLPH
# Ribosomal protein S6 kinase alpha-6 (Homo sapiens), sequence (Q9UK32 whole entry): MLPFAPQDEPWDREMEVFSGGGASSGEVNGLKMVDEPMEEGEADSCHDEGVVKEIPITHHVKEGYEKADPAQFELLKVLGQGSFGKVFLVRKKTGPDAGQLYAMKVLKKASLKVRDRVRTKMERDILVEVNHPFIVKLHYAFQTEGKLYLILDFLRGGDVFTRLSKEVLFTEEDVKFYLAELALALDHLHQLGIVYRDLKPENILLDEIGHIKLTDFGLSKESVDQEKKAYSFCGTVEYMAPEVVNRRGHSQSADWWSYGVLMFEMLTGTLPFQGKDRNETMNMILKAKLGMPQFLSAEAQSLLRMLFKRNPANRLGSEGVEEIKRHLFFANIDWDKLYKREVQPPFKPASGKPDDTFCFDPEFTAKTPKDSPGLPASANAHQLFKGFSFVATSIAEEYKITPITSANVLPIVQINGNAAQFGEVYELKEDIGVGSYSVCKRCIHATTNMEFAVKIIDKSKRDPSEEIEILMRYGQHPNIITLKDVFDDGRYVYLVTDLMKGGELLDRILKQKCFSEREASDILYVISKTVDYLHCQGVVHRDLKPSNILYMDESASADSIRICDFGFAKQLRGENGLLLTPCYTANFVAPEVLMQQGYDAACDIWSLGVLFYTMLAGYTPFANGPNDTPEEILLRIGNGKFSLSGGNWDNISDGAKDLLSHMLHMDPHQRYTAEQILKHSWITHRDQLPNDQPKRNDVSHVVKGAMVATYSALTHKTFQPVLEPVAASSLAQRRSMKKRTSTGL
# Calcium/calmodulin-dependent protein kinase type 1D (Homo sapiens), sequence (Q8IU85 whole entry, looked up): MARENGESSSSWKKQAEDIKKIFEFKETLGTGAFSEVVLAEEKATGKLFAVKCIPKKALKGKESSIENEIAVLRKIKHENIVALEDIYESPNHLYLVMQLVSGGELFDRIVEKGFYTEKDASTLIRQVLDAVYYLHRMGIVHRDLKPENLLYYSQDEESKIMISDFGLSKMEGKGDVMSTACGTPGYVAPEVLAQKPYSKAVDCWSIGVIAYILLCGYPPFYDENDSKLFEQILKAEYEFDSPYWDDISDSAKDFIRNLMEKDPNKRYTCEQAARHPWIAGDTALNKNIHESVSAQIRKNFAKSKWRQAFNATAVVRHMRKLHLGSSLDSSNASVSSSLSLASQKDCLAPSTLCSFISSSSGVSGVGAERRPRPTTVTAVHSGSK
# 5'-AMP-activated protein kinase catalytic subunit alpha-1 (Homo sapiens), sequence (Q13131 whole entry, looked up): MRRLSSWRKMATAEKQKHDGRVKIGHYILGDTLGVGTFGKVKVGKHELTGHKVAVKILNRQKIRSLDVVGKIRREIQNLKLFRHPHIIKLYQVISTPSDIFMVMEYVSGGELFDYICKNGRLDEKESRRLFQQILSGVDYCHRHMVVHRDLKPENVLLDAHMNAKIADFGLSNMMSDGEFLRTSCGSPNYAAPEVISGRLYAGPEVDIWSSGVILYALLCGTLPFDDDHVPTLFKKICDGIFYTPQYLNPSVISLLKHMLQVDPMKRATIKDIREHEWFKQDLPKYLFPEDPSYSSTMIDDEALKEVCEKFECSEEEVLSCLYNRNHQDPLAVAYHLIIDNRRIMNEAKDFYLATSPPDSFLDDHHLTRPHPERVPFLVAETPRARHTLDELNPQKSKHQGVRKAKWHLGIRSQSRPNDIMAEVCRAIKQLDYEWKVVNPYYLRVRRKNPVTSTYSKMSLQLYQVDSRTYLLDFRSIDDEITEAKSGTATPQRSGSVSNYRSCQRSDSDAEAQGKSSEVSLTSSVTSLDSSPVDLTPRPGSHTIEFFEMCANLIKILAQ
# 5'-AMP-activated protein kinase catalytic subunit alpha-2 (Homo sapiens), sequence (P54646 whole entry, looked up): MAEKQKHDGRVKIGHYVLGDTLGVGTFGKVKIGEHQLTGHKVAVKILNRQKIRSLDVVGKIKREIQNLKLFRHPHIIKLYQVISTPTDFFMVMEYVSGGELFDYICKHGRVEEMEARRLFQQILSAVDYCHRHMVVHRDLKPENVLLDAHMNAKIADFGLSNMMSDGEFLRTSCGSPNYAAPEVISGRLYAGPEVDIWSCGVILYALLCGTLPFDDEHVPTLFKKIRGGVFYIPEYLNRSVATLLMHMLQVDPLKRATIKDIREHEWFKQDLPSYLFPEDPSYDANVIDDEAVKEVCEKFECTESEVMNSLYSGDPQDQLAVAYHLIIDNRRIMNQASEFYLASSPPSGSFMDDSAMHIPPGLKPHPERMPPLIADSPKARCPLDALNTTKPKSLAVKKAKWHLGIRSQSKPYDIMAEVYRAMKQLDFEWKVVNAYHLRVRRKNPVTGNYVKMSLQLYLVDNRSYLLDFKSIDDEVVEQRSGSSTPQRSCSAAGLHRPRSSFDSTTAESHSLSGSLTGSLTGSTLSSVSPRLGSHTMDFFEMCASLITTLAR
Structure (SMILES),inhibition [1] [%],inhibition [2] [%],inhibition [3] [%],inhibition [4] [%],inhibition [5] [%],inhibition [6] [%],inhibition [7] [%],inhibition [8] [%],inhibition [9] [%],inhibition [10] [%],inhibition [11] [%],inhibition [12] [%],inhibition [13] [%],inhibition [14] [%],inhibition [15] [%],inhibition [16] [%],inhibition [17] [%],inhibition [18] [%],inhibition [19] [%],inhibition [20] [%]
Cc1c2ccc(N(C)c3ccnc(Nc4cccc(S(N)(=O)=O)c4)n3)cc2nn1C,4.77,3.85,4.14,2.67,3.7,4.44,8.06,3.77,4.2,3.67,5.34,10.9,46.2,3.47,3.4,1.95,2.47,0.58,2.6,3.49
CCS(=O)(=O)c1ccc(OC)c(Nc2ncc(-c3cccc(F)c3)o2)c1,6.33,2.66,4,0.06,1.18,3.85,3.03,2.82,5.78,7.22,5.58,0.71,12.5,1.15,-0.68,1.63,3.22,0.89,2.56,2.75
N#Cc1cccc(Nc2ncc(-c3ccccc3)o2)c1,-0.13,2.75,7.53,1.9,-1.67,2.18,5.3,1.1,1.53,-0.83,1.61,0.75,7.37,-1.88,1.82,0.65,5,-1.6,-1.52,1.87
N#Cc1ccc2c(-c3ccnc(NC4CC4)n3)c(-c3ccc(F)cc3)nn2c1,1.24,1.64,1.98,-0.02,-1.14,2.02,1.13,0.78,0.77,0.36,1.42,-1.39,-2.95,-0.28,-0.2,-0.61,1.09,-0.16,0.14,-0.56
CNC(=O)c1sc(-n2cnc3cc(OC)c(OC)cc32)cc1OCc1ccccc1C(F)(F)F,1.47,2.16,1.23,0.8,2.63,3.8,1.89,3.22,4.14,0.14,-1.59,0.7,6.22,0.35,4.45,4.29,4.88,0.71,-0.22,2.98
COc1ccccc1-c1cc(/C=C2\C(=O)Nc3ncc(Br)cc32)cc(Br)c1O,2.05,4.47,5.53,3.23,2.58,4.46,0.16,4.85,9.85,5.58,7.88,4.1,6.09,4.73,5.82,5.97,4.72,0.1,1.73,4.16
CCN1CCC(C(=O)Nc2n[nH]c3nnc(-c4cccc(F)c4F)cc23)CC1,0.55,0.58,1.25,2.32,0.65,-1.34,1.23,0.5,2.46,1.01,3.06,3.72,5.44,-0.16,1.41,1.7,3.77,0.68,0.83,-1.94
